Assay outcomes as filed in PubChem BioAssay.
SKN-1 inh = C. elegans SKN-1 inhibition; C. elegans VP596 Pgst-4::GFP/RFP ratio, acrylamide-induced, 24 h; inhibition, % at 21.8 µM; 360,000 compounds, 0.49% hits; AID 624304;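 active = interference check ratio from 0.5 to 1.5 plus GFP to RFP signal ratio inhibition reaching or exceeding a fixed threshold, cut at about 30% in these data, passing the limit was not always enough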
RAM inhibit = yeast RAM network inhibition. S. cerevisiae dse1pr::URA3 reporter, 5-FOA growth OD615, 2 d; analog-sensitive cbk1-as2 kinase mutant strain. inhibition, % at 50 µM. 190,000 compounds, 1.8% hits;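 active = inhibition above a set limit, 3 SD over mean compound inhibition, cut at about 8.4% in these data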;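 note: 0% = DMSO-only wells with no growth and 100% = 10 µM 1-NA-PP1 full growth; inhibition rescues growth on 5-FOA so higher OD means more RAM inhibition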
EP2 antag = blocks the human prostaglandin E2 receptor EP2 | 260,000 compounds, 0.52% hits | C6 glioma cells expressing human EP2, cAMP TR-FRET; cells stimulated with saturating PGE2 | P43116 | inhibition, % at 25 µM;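 active = percent inhibition above 40 after rounding to a whole number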;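 note: rat C6 glioma host cells with rolipram phosphodiesterase inhibitor present; the protocol text gives 20 µM as final concentration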
PG9 binder = binds the HIV-1 gp120 antibody PG9; inhibition, % at 6.7 µM; TR-FRET gp120-PG9 antibody binding; AID 624416; 360,000 compounds, 0.43% hits; in the data active = inhibition above about 8.5%
NR1D1 modulator = modulates human Rev-erb alpha binding to DNA; P20393; Rev-erbα–FITC-DNA binding, fluorescence polarization, 90 min; activity, % at 10 µM; 370,000 compounds, 0.79% hits; AID 1259318;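 active = activity above about 14%, limit read from the data; passing the limit was not always enough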;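 note: 0% = DMSO wells with 35 nM protein and 100% = DMSO wells with 750 nM protein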
Target sequence (P20393 whole entry, looked up): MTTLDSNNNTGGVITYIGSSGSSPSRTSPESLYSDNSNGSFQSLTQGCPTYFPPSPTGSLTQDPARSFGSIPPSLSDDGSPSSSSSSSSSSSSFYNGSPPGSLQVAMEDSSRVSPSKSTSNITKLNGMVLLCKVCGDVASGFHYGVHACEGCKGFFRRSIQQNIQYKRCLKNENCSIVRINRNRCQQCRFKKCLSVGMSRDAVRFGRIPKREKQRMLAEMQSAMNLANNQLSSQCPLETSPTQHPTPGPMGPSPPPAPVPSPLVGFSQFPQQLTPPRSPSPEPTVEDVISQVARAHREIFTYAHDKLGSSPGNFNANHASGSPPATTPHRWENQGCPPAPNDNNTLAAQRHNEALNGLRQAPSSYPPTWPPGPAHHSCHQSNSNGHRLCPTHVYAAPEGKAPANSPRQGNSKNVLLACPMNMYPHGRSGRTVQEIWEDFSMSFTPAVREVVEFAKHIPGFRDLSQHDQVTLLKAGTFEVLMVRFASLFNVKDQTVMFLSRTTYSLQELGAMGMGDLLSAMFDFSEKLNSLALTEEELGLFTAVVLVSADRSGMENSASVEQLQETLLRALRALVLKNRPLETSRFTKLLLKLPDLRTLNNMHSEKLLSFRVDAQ
EP2 mod = EP2 receptor (human) modulation; 260,000 compounds, 0.83% hits; EP2-expressing cells, cAMP HTRF FRET, PGE2 co-stimulation; P43116; induction, % at 25 µM; AID 940;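 active = compounds whose cAMP rise, as percent of the full-agonist control response, exceeds 60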;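 note: rat C6 glioma line stably carrying human EP2 under a CMV promoter; the protocol text gives 20 µM as final concentration; 100% = response of wells given 1 µM PGE2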
* = called active by the depositor; / = not tested or not shown. The list is not random: actives were taken first. Their share in the collection is about 2.9%.

SMILES	SKN-1 inh	RAM inhibit	EP2 antag	PG9 binder	NR1D1 modulator	EP2 mod
COc1ccc(/C=C/C=C2\N=C(SC)SC2=O)cc1	57	11*	9	-2	7	36
Cc1ccccc1-c1nsc(SCC(=O)NCc2ccc3c(c2)OCO3)n1	0	5	3	3	2	-10
O=C(Cc1cc(=O)oc2cc(O)ccc12)NCC1CCC(C(=O)O)CC1 (configuration not stated)	12	2	12	1	0	64*
CCn1c(SCC(=O)Nc2sc(C)c(C)c2C#N)nc2sc3c(c2c1=O)CCC3	/	/	15	/	/	69*
CC1(C(=O)Nc2cnc3ccccc3c2)CCN1C(=O)c1ccccc1CCc1ccccc1 (configuration not stated)	39*	/	/	-1	-3	/
CN1C(=O)c2cccc(NCCCCCCN3C(=O)c4ccccc4C3=O)c2C1=O	-8	5	17	-2	11	-19
CCOC(=O)c1cc2sccc2n1CC(=O)Nc1cc(Cl)ccc1OC	/	/	8	/	/	52
NC1=NC(=O)/C(=C/c2cn(CCC(=O)O)nc2-c2ccc(Cl)cc2)S1	-8	8.6*	4	-2	-1	24
O=C(COC(=O)/C=C/c1cccc(Br)c1)NCCC1=CCCCC1	-3	9.8*	8	0	5	1
CCCOc1ccc(-c2nn(-c3ccccc3)cc2/C=C2\SC(N)=NC2=O)cc1	18	8.8*	17	0	4	19
Nc1c(C(=O)NCc2ccc3c(c2)OCO3)sc2nc3cc4c(cc3cc12)OCCO4	/	/	16	/	/	-86
O=C1C2[C@@H](c3ccccc3)N[C@@H](c3ccccc3)C1[C@@H](c1ccccc1)N[C@H]2c1ccccc1	/	/	47*	/	/	-9
C=CCSc1nnc2c3cc(C)ccc3n(C)c2n1	/	/	13	/	/	9
Cc1cccn2c(=O)c(C=O)c(N3CCCCCC3)nc12	37*	-1	9	/	/	-16
CS(=O)(=O)N1CCN(c2nc3ccc(Cl)cc3s2)CC1	-1	/	4	1	7	-37
CCC(OC(=O)C(CC(C)C)NC(=O)c1ccccc1)C(=O)Nc1nnc(C)s1 (configuration not stated)	17	/	/	0	-4	/
COc1cc(CNC2CCCC2)cc(Cl)c1OCc1ccc(F)cc1	56*	3	10	0	8	-48
CCN1C(=O)/C(=C\c2nc3ccccc3c(=O)n2-c2ccccc2)c2ccccc21	1	9.6*	13	0	2	43
CN(C)c1cccc(C(=O)OCC(=O)Nc2ccccc2-c2ccccc2)c1	-13	2	8	-1	7	28
CN(C)C(CNC(=O)CCc1nc2cc(Cl)ccc2n(Cc2ccccc2)c1=O)c1ccccc1 (configuration not stated)	57*	/	/	2	-3	/
O=S(=O)(O)c1ccc2cc(N=Nc3cc(S(=O)(=O)O)c4cccnc4c3O)ccc2c1	/	/	52*	/	/	16
Cc1nc(-c2ccccn2)sc1C(=O)Nc1ccc(Cl)c(Cl)c1	15	1	52*	-1	13	-31
CCN(c1ccccc1)S(=O)(=O)c1ccc(F)cc1C	-7	-1	10	1	4	62*
CCNC(=S)N(Cc1cc2cc3c(cc2[nH]c1=O)OCCO3)CC1CCCO1 (configuration not stated)	/	/	12	/	/	-9
Cc1sc(NC(=O)CSc2nnc(Cc3ccccc3)n2C)c(C#N)c1C	/	/	21	/	/	-7
SMILES	SKN-1 inh	RAM inhibit	EP2 antag	PG9 binder	NR1D1 modulator	EP2 mod
COc1ccc(OC)c(CNCc2cc3c(C)nn(-c4ccccc4)c3[nH]c2=O)c1	/	/	14	/	/	-9
CC1c2ccsc2CCN1Cc1ccc2c(c1)n(C)c(=O)n2C (configuration not stated)	/	/	5	/	/	-61
COCCCNC(=O)C1CCCN(S(=O)(=O)c2ccc(Cl)cc2)C1 (configuration not stated)	/	/	11	/	/	1
CCC1(C)Cc2ccccc2-c2nc(NCCO)n(-c3ccc(C)cc3)c(=O)c21 (configuration not stated)	38*	2	20	1	-3	6
COc1cc(/C=C/c2nc3ccc([N+](=O)[O-])cc3s2)ccc1OCC(=O)O	/	/	11	/	/	85*
O=C1[C@@H]2[C@H](Cc3ccc(O)cc3)N[C@]3(C(=O)Nc4ccccc43)[C@@H]2C(=O)N1c1ccc(F)cc1	31	1	1	0	2	-15
CCc1c(C)sc2nc(C(C)C)n3c(=O)n(Cc4cccnc4)nc3c12	/	/	/	/	/	19
COc1ccc(C)cc1S(=O)(=O)N1CCN(c2cccc(C(F)(F)F)c2)CC1	-7	11*	10	-3	2	-5
Nc1sccc1C(=O)NCc1ccccc1	39*	/	/	0	3	/
CN1CCCC1CCNc1ccc2sc3ccccc3c(=O)c2c1 (configuration not stated)	17	/	44*	-11	-1	/
COc1ccc(C=C2CCc3ccccc3C2=O)cc1	8	/	/	-3	-4	/
Cc1ccc2c(c1)nnn2C1CCN(S(=O)(=O)c2ccc(-n3cnnn3)c(C)c2)CC1	/	/	7	/	/	6
COc1ccc(-n2nc(C(=O)NCC(=O)NC(C)C)c3ccccc3c2=O)cc1Cl	18	/	/	0	10	/
NC(=O)CSc1nnc(-c2ccco2)o1	/	/	9	/	/	-8
COc1cc(NC(=O)COC(=O)/C=C/c2ccc(Cl)cc2Cl)cc(OC)c1	5	9.5*	6	-2	2	-34
O=C(O)CSc1cc(C(=O)c2ccccc2O)cn2c(=O)c3c(-c4ccccc4)csc3nc12	8	5	8	-1	-1	61*
O=C(/C=C\Nc1cccc(F)c1)c1cccs1	69*	1	10	0	1	-5
COC(=O)c1ccc(Cn2ccc3ccc(-c4ccc5ccn(Cc6ccccc6)c5c4)cc32)cc1	/	/	/	/	-4	/
COc1cc(OC)cc(-c2nnc(SCC(=O)N3CCCCCC3)o2)c1	/	/	5	/	/	-17
CCOCCCNC(=O)C1CCN(S(=O)(=O)c2ccc(Cl)cc2)CC1	/	/	8	/	/	-2
Cc1ccc(N/C=C/C(=O)c2sc(-c3ccccc3)nc2C)cc1	-3	9.0*	7	0	1	43
COCC(=O)Nc1ccc(Br)cc1C	-6	-1	7	2	5	8
CN(CC(O)CON=C1c2ccccc2-c2ccccc21)S(=O)(=O)c1ccc(Br)cc1 (configuration not stated)	-3	9.3*	5	-3	-3	4
Cc1ccc(-n2cc(C(=O)c3ccc4ccccc4c3O)cn2)cc1	-28	8.5*	6	-2	-1	10
COc1ccccc1/C=N/N1C(=O)C(CC(=O)Nc2ccc([N+](=O)[O-])cc2OC)SC1=Nc1cccc(C)c1C (configuration not stated)	/	11*	7	-1	2	-16
COc1ccc(C2(C(=O)NCc3nc(-c4cccnc4)n[nH]3)CC2)cc1	/	/	/	/	/	-49
